Among all 2,000 compounds or so, about 45 (2%) were called active.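 The calls were made as follows: active = inhibition above the mean of all tested compounds plus 3 SD (cut at about 49% in these data); inactive = the rest.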 Shown is part of a subset that was picked to be rich in actives.
These molecules were tested against Perilipin-5 (Homo sapiens) + 1-acylglycerol-3-phosphate O-acyltransferase ABHD5 (Homo sapiens) (UniProt Q00G26+Q8WTS1) (assay: blockers of ABHD5 binding to perilipin-5 – cell lysate, split luciferase complementation, luminescence, NIH validation set, pilot screen (AID 493035;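 also: 0% = DMSO only wells while the 100% control is not stated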)). Conditions: split G. princeps luciferase complementation, lysates, 4 h, at 7.9 µM, stronger effect = higher value.
Perilipin-5 (Homo sapiens) + 1-acylglycerol-3-phosphate O-acyltransferase ABHD5 (Homo sapiens), sequence (Q00G26 whole entry, looked up): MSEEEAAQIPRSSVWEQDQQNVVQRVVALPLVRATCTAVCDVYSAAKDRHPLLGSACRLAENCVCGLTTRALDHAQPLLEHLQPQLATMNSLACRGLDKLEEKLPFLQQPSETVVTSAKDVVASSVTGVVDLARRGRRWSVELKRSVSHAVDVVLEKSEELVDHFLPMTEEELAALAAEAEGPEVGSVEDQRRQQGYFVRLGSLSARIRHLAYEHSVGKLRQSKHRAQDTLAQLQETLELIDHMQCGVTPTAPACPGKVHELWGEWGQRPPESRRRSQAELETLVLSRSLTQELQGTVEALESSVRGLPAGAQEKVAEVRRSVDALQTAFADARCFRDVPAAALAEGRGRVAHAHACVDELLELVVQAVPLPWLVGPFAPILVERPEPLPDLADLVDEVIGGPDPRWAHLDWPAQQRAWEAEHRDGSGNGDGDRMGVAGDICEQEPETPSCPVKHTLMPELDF
Perilipin-5 (Homo sapiens) + 1-acylglycerol-3-phosphate O-acyltransferase ABHD5 (Homo sapiens), sequence (Q8WTS1 whole entry, looked up): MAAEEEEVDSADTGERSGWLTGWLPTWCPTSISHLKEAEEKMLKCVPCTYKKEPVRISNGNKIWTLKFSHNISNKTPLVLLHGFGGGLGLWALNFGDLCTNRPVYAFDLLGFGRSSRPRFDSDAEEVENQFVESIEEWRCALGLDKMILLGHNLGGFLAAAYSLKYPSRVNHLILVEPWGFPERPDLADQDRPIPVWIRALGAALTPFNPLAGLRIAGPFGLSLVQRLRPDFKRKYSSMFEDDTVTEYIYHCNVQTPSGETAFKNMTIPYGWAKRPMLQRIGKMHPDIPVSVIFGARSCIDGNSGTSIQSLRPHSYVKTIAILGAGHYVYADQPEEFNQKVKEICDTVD

Structure (SMILES)	inhibition
NCC1(c2ccc3c(c2)OCCO3)CCCC1	-7.35% (inactive)
O=C1C(=O)c2ccccc2-c2ccccc21	69.8% (active)
CCOc1ccc(N2C(=O)NC(=O)/C(=C\c3cc(OC)c(OC)cc3[N+](=O)[O-])C2=O)cc1	66.2% (active)
O=C1C=Cc2ccccc2C1=O	59.1% (active)
C[C@]12CC[C@@H](O)C[C@@H]1CC[C@@H]1[C@@H]2CC[C@]2(C)[C@@H](O)CC[C@@H]12	-3.26% (inactive)
CC12CCC3C(CC=C4CC(O)CCC43C)C1C/C(=C\c1cccc(F)c1)C2=O (stereo not given)	-0.83% (inactive)
CC12CN3CC(c4ccccc4)(CN(C1)C31CCCCC1)C2=O	-2.32% (inactive)
Cc1ccc(-n2c(C)cc(/C=C3/C(=O)NC(=O)N(C)C3=O)c2C)cc1	33.2% (inactive)
C[C@H]1CCCC(=O)CCCCCc2cc(O)cc(O)c2C(=O)O1	6.49% (inactive)
COc1ccc(-c2nc3ccccc3c(=O)o2)cc1	-1.16% (inactive)
C[N+](C)(C)Cc1ccccc1	-2.04% (inactive)
Cc1cc2c(C(C)C)c(O)c(O)c(C=O)c2c(O)c1-c1c(C)cc2c(C(C)C)c(O)c(O)c(C=O)c2c1O	50.7% (active)
CCN(CC)CCOC(=O)C(O)(c1ccccc1)c1ccccc1	0.42% (inactive)
S=C1NCCN1	-0.74% (inactive)
CCOC(=O)c1cc2c(cn1)[nH]c1ccccc12	-11.3% (inactive)
C[C@]12CC[C@@H](O)C[C@@H]1CC[C@@H]1[C@@H]2CC[C@]2(C)C(=O)CC[C@@H]12	-8.46% (inactive)
CC[C@@H](CO)NC(=O)[C@@H]1C=C2c3cccc4c3c(cn4C)C[C@H]2N(C)C1	1.19% (inactive)
Cc1nc2ccccc2c(=O)n1-c1ccc(C(=O)O)cc1	7.89% (inactive)

Structure (SMILES)	inhibition
COc1cc(/C=C2\C(=O)NC(=O)N(c3ccccc3)C2=O)c([N+](=O)[O-])cc1OC	63.5% (active)
CC12CN3CC(C)(CN(C1)C31CCOCC1)C2=O	-15.3% (inactive)
COP(=S)(OC)SCN1C(=O)c2ccccc2C1=O	93.3% (active)
C[N+]1(C)C2CCC1CC(OC(=O)C(CO)c1ccccc1)C2 (stereo not given)	-3.97% (inactive)
CCN1CC2(COC(=O)c3ccccc3N)CCC(OC)C34C5CC6C(OC)CC(O)(C5C6OC)C(O)(C(OC)C23)C14 (stereo not given)	0.04% (inactive)
Cc1ccc(/C=C2/C(=O)NC(=O)N(C)C2=O)cc1	7.85% (inactive)
COc1ccccc1CN1CCCCC1c1cccnc1 (stereo not given)	-4.35% (inactive)
Cc1ccsc1C(=O)C1CCCN(Cc2cc3ccccc3o2)C1 (stereo not given)	-2.51% (inactive)
Clc1ccc(COC(Cn2ccnc2)c2ccc(Cl)cc2Cl)c(Cl)c1 (stereo not given)	4.9% (inactive)
O=c1c2ccccc2nc(/C=C/c2ccc3c(c2)OCO3)n1-c1ccccc1	2.37% (inactive)
CC[C@]12C=CCN3CCC4(c5cc(Br)c(OC)cc5N(C)C4[C@@](O)(C(=O)OC)[C@@H]1OC(C)=O)C32 (stereo not given in full)	-5.38% (inactive)
CCOC(=O)C(C)Oc1cc(C)cc2oc(=O)c3c(c12)CCCC3 (stereo not given)	6.91% (inactive)
COc1ccc(OC)c([C@@H](O)[C@H](C)NC(C)(C)C)c1	2.3% (inactive)
C[C@H]1CCC/C=C/C2C[C@H](O)CC2[C@H](O)/C=C/C(=O)O1 (stereo not given in full)	-14.2% (inactive)
COc1ccc2c(c1)CC1(CN2C)C(=O)NC(=O)N(CCc2ccccc2)C1=O (stereo not given)	3.64% (inactive)
O=c1c2ccccc2[se]n1-c1ccccc1	95.1% (active)
CC(Cc1ccccc1)NCC(=O)Nc1cc(N(C)C)nc2ccccc12 (stereo not given)	2.7% (inactive)

From PubChem BioAssay AID493035 (The Scripps Research Institute Molecular Screening Center, 2011)
